Here are results for 40 molecules from PubChem BioAssay (NCI).

The panel holds about 83,000 compounds, 20% with a hit somewhere; the sample as a whole holds those more often.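 Activity criterion: percent growth below 10, measured after cells in 96-well plates were exposed to a single compound concentration for 48 hours.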 Unmarked numbers belong to inactive results. The source made the active and inactive calls.

The experiment deals with UACC-62 melanoma. Description: NCI-60 one-dose screen, 48 h (100 = growth as untreated, 0 = no growth, -100 = all killed). The settings on record: 10 µM unless noted. The method, then: Growth inhibition of the UACC-62 human tumor cell line is measured as a screen for anti-cancer activity. Cells are grown in 96 well plates and exposed to the test compound for 48 hours. Compounds are tested at a single concentration, which is 10^-5 M for most compounds. The reported endpoint is percent growth (GI% or GIPRCNT), where numbers from 0 - 100% represent growth inhibition, and numbers from -100% - 0 represent cell death. For example, a value of 40 represents 60% growth inhibition. A value of 0 means no net growth occurred over the course of the experiment. A value of -40 indicates 40% of cells at the beginning of the experiment died by the end of the experiment. A value of -100 means all cells are dead at the end of the experiment.
NCI-60 Human Tumor Cell Lines Screen was performed using the standard one-dose NCI protocol, which is described in more detail at https://dtp.cancer.gov/discovery_development/nci-60/default.htm.
Compounds with GIPRCNT values below 10 were considered active. Activity score was based on GIPRCNT using the following formula: […]
Score is 0 for GIPRCNT values of 100 or above, 50 for GIPRCNT values of 0, and 100 for GIPRCNT values of -100.
Turning to `CC1(C)N=C(N)N=C(N)N1c1cc(Cl)ccc1Cl`, the growth is 88.7%.

`CCCn1c(=S)sc2c(NNC(C)=O)nc(C)nc21`: the growth is 93%.

In the case of `CCOC(=O)c1cnn(CC(C)O)c1NC(=O)NCc1cccc(F)c1` (stereo not given), the growth was 92.2%.

Consider `Clc1ccc2nn3c4ccccc4c(OCCN4CCOCC4)nc3c2c1`, for which the growth was 67.6%.

For the molecule `Cc1cc(Cl)nc(N2CCN(CCNc3ccnc4cc(Cl)ccc34)CC2)n1`, the growth is 29.7%.

In the case of `COc1cc2c(cc1-c1c(C)noc1C)ncc1nc(CN3CCOCC3)n([C@H](C)COC(F)F)c12`, the growth is 17.4%.

Consider `CC1SC(c2ccccc2O)N(NC(=O)CCC(=O)c2nc3ncccc3[nH]2)C1=O` (stereo not given), for which the growth was 99.4%.

Regarding `C(=C(\C1=NCCN1)n1ccc2ccccc21)/c1ccccc1`, the growth was 93.5%.

As for `COc1ccc(C/C(C)=C(\c2ccc(O)cc2)c2ccc(OCCN3CCCCC3)cc2)cc1`, the growth was 90.5%.

On to `CS(=O)(=O)Nc1cc(-c2ccc3ncnc(Nc4ccc(OCc5ccccn5)c(Cl)c4)c3c2)cnc1Cl`, for which the growth was 4.79% (active).

For `COc1ccc(CN2C(=O)OC(C)(COC(C)=O)C2=O)cc1` (stereo not given), the growth is 95.6%.

Consider `COc1ccc2c(c1)C(C)Cc1c(ncnc1-n1cnc3cc(C)ccc31)N2C` (stereo not given), for which the growth was 36.1%.

Take `CCOC(=O)C#Cc1c(C(=O)OCC)nnn1[C@@H]1O[C@H](COC)[C@@H](OC)[C@H]1OC`: the growth is 93.8%.

Regarding `O=C(/C=C/c1ccco1)Nc1ncc(Cc2cc(Cl)ccc2Cl)s1`, the growth was 26.9%.

As for `O=C(NCCNC(c1ccccc1)C(NCCNC(=O)c1ccccc1)c1ccccc1)c1ccccc1` (stereo not given), the growth is 85.2%.

For `N#Cc1nn(-c2cc(=O)[nH]c3ccc(Br)cc23)c(N)c1C#N`, the growth is 86.6%.

In the case of `C=C1C(=O)O[C@H]2[C@H]1CC/C(COC(=O)NCc1ccc(Cn3c(=O)sn(-c4ccccc4)c3=O)cc1)=C\CC[C@@]1(C)O[C@@H]21`, the growth was 48.2%.

For `Clc1cccc(C2Cc3cnccc3-c3[nH]c4ccncc4c32)c1` (stereo not given), the growth is 36.5%.

As for `C=C(C)[C@@H]1CC[C@]2(C(=O)N3CCN(C)CC3)CC[C@]3(C)[C@H](CC[C@@H]4[C@@](C)(CCC(=O)O)[C@H](C(=C)C)CC[C@]43C)[C@@H]12`, the growth is 71.3%.

Turning to `CN(C)CCn1c(=O)c2ccccc2n2nc3ccccc3c12`, the growth is 72.7%.

Take `COc1ccc(C(=O)Nc2ncc(Cc3ccc(Cl)cc3)s2)cc1`: the growth is 33.5%.

Consider `COc1cc(N2C(=O)[C@H](Cl)C2c2ccc(SC)cc2)cc(OC)c1OC` (stereo not given in full), for which the growth was 29.5%.

Turning to `N#Cc1ccc(O)c(C2=NCC(c3ccc(-c4ccccc4)cc3)O2)c1` (stereo not given), the growth was -5.35% (active).

Consider `CC/C(=C(/c1ccc(O)cc1)c1ccc(OCCN2CCCCC2)cc1)c1ccc(OC)cc1`, for which the growth was 112%.

With `N#Cc1c(-c2ccc(Cl)cc2)nc(NN=Cc2ccc[nH]2)nc1N1CCOCC1`, the growth is 88%.

As for `c1ccc(-c2c(-c3ccccc3)[n+](Cc3ccc4ccccc4c3)cn2Cc2ccc3ccccc3c2)cc1`, the growth was -73.2% (active).

Take `Fc1cc2[nH]ncc2c2c3c(c(-c4cn[nH]c4C(F)(F)F)nc12)CCCC3`: the growth is -4.44% (active).

Consider `CCOC(=O)c1c(C)nc2ccccc2c1/C=C/c1ccc(F)cc1`, for which the growth was 49.7%.

As for `N#Cc1c(-c2cccc(Cl)c2)cc(-c2cccnc2)[nH]c1=O`, the growth is 36.6%.

With `Cc1cccc(N=Nc2cccc(C)c2)c1`, the growth was 92.8%.

On to `Cc1nc2sc(C(=O)Nc3ccccn3)c(N)c2cc1C(C)O` (stereo not given), for which the growth is 42.7%.

With `COc1ccc(-c2nc(SCC(=O)Nc3nc4ccc(C)cc4s3)[nH]c(=O)c2C#N)cc1OC`, the growth is 94.4%.

Consider `O=C1CCCCN1c1ccc(C2=NCCCN2)cc1`, for which the growth is 90.3%.

Turning to `Cc1ccc2c(c1)nc(C)n2-c1ncnc2c1CC(C)c1cc(O)ccc1N2C` (stereo not given), the growth was 39.3%.

Take `CC(C)c1ccc2c(c1)CC[C@H]1[C@](C)(C(=O)OCC#CCN3CCCC3)CCC[C@]21C`: the growth is 55.4%.

`C=C(C)[C@@H]1CC[C@]2(C(=O)Nc3ccccn3)CC[C@]3(C)[C@H](CC[C@@H]4[C@@]5(C)CCCNC(C)(C)[C@@H]5CC[C@]43C)[C@@H]12`: the growth was 36.1%.

With `COc1ccccc1/C=C/C(=O)Nc1ccc(F)cc1`, the growth was 89.8%.

In the case of `Cc1cc(N2CCN(CC(=O)Nc3ccc4c(ccn4Cc4ccccc4)c3)CC2)nc(N2CCOCC2)n1`, the growth is 67.7%.

Regarding `C=C1CC[C@@H]2C(C)(C)[C@H](O)CC[C@@]2(C)[C@@H]1COc1ccc2ccc(=O)oc2c1`, the growth is 24.5%.

As to `O=CCCCOCc1ccccc1`, the growth is 95.2%.
